This is part of a sample that, as a whole, favours compounds with a hit. Of some 79,000 tested, about 15% had one in any assay. Unmarked numbers belong to inactive results. The source made the active and inactive calls. No stated cut-off is given here; in the data, active means growth inhibition above about 70%; inactive means the rest.

The experiment is described as follows: NCI Yeast Anticancer Drug Screen. Data for the bub3 strain (AID 167). The note with it: S. cerevisiae bub3 mutant strain, at 50.0 µM (retest, dose inferred, filed as 5.0), active compounds read high. A digest of the protocol:
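In this screen, a yeast mutant lacking normal mitotic checkpoint function is challenged with compound. Relative growth versus vehicle gives the inhibition value.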
In the case of `COC(OC)(c1ccccc1)C(Br)Br`, the growth inhibition was 89% (active).
Consider `Cc1ccc(S(=O)(=O)OCCc2ccc(Cl)cc2)cc1`, for which the growth inhibition is 22%.
The result for `O=C(CC(=O)c1ccncc1)c1ccccc1` reads 98% (active).
The result for `CCN1CCC(O)(/C=C/c2ccccc2)C(C(=O)/C=C/c2ccccc2)C1` (stereo not given) reads 94% (active).
As for `O=C(O)c1cc(Br)ccc1OCc1ccc(Cl)cc1`, the growth inhibition is 9%.
Take `Cc1ccc(C2COc3cc(O)c(O)cc3C2)cc1` (stereo not given): the growth inhibition was 99% (active).
Consider `COC(=O)c1c2oc3c(C(=O)OC)cccc3nc-2cc(N)c1=O`, for which the growth inhibition is 59%.
As to `CC(=O)NCCN(C)C`, the growth inhibition was 0%.
The result for `N=c1scc(-c2ccccc2)n1/N=C/c1cccnc1` reads 96% (active); that for `C(=C/c1ccccc1)/C=N/Nc1ccccc1`, -59%.
The result for `OC(Cc1ccc(Br)cc1)CN1CCC(c2ccccc2)CC1` (stereo not given) reads 83% (active); that for `O=C1C(Cl)=C(Nc2ccc(S(=O)(=O)O)cc2)C(=O)c2ccccc21`, 99% (active).
The result for `CC1(CO)CCCC2(C)C3=C(CCCC3)CCC12` (stereo not given) reads 95% (active).
For the compound `Cc1cc2nc(CC(=O)c3ccc4ccccc4c3)c(=O)[nH]c2cc1C`, the growth inhibition was -19%.
The result for `CN(CCO)CCn1cnc2c1c(=O)n(C)c(=O)n2C` reads 9%; that for `O=C1c2ccccc2CC(Br)c2ccccc21` (stereo not given), -3%.
Regarding `Cc1cccc2c(CBr)cc(=O)[nH]c12`, the growth inhibition is 96% (active).
The result for `CC(=O)CC1CCC(=O)/C=C/C(=O)OC(CC(C)=O)CCC(=O)/C=C/C(=O)O1` (stereo not given) reads 82% (active); that for `CCN(CC)CC(O)c1c(-c2ccccc2)c(-c2ccccc2)c2n1CCC2` (stereo not given), 90% (active); that for `CC1(C)CC[C@]2(C(=O)O)[C@H](O)C[C@]3(C)C(=CC[C@@H]4[C@@]5(C)CC[C@H](OC6OCC(O)C(O)C6OC6OCC(O)C(O)C6OC6OCC(O)C(O)C6O)C(C)(C)[C@@H]5CC[C@]43C)[C@@H]2C1` (stereo not given in full), 100% (active).
The result for `Cc1ccc(NC(=O)/C(CC(=O)c2sc(Nc3ccc(Cl)c(Cl)c3)nc2C)=N\Nc2ccc([N+](=O)[O-])cc2[N+](=O)[O-])c(C)c1` reads 99% (active); that for `CC(=O)N=C1N(/C=C2\C(=O)Oc3ccccc3C2=O)C(=O)/C(=C/c2ccc(Cl)cc2Cl)N1C`, 87% (active).
The result for `COC1OC2COC(c3ccccc3)OC2C(NC(=S)SCc2ccccc2)C1O` (stereo not given) reads 99% (active); that for `O=C(CCN1CCCCC1)N1CCc2c([nH]c3ccccc23)C1c1cccnc1` (stereo not given), 46%; that for `Cc1ccc(Sc2ccc(C)cc2[N+](=O)[O-])c([N+](=O)[O-])c1`, 56%.
Regarding `O=c1c2cc3ccccc3cc2c(=O)n2n1CC=CC2`, the growth inhibition was -1%.
The result for `ClC(Cl)=C1C(=C(Cl)Cl)C(Cl)(Cl)C1(Cl)Cl` reads 98% (active).
For the compound `Cc1c(C(=O)N(CCO)CCO)[n+](=O)c2ccccc2n1[O-]`, the growth inhibition is 26%.
Turning to `CN(C)c1cc(N(C)C)c2cc(-c3ccccc3)sc2n1`, the growth inhibition is 93% (active).
The result for `O=C(Nc1ccccc1O)/C(Cl)=C/Cl` reads 96% (active).
The result for `Cc1ccccc1SCc1nc2ccccc2c(C)[n+]1[O-]` reads 69%; that for `Oc1ccc2c(ccc3ccccc32)c1`, 88% (active); that for `O=C1c2ccccc2C(=O)N1C(=NCc1ccccc1)c1ccccc1`, 66%.
For `Cc1cc(Cl)cc2c1OCN(C)C2`, the growth inhibition was 94% (active).
For `CC(C)C(=O)/C=C/c1ccc(Cl)cc1Cl`, the growth inhibition was 54%.
The result for `CC(C)C(=O)c1ccc([N+](=O)[O-])o1` reads 97% (active); that for `CSc1c(S(C)=O)c2ccccc2n1C` (stereo not given), 8%.
The result for `O=C(CCCCN1CCN2c3ccccc3CCC2C1)c1ccccc1` (stereo not given) reads 37%.
The result for `COC(=O)c1ccc(C)cc1CC1Cc2cc(C)ccc2C1=O` (stereo not given) reads 49%; that for `Cc1cc(Nc2ccc(N=Nc3ccc(O)c4ncccc34)cc2)nc(C)n1`, 4%.

(Values after PubChem BioAssay (NCI).)
